# CtBP-E1A inh: qHTS Assay for Inhibitors of the CtBP/E1A Interaction; AID 651724, 2012; AlphaScreen GST-E1A/His-CtBP binding, 1536-well; active compounds read low; actives 0.49% (n = 340,000); activity change, % (concentration not given with the values); CtBP / adenovirus E1A interaction (AlphaScreen); in the data active = activity change below about -65%; inconclusive = mostly about -30% to -63%
#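 Protein mix (5X: 125 nM each GST-E1A, His-CtBP) was incubated with pinned compound 2 h at 37 deg C in dark, in 50 mM Tris pH 8.0 buffer with 300 mM NaCl. Glutathione donor and nickel acceptor beads followed; AlphaScreen signal read after 1 h.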
# BAZ2B inh: qHTS Assay for Inhibitors of BAZ2B | Bromodomain adjacent to zinc finger domain protein 2B (Homo sapiens), Q9UIF8 | AlphaScreen BAZ2B-H3K14Ac peptide displacement | Potency, µM (highest dose often 114 µM), most hits filed as inhibitors | actives 4.4% (n = 360,000); note: nearly all actives have a fitted effect of over 60% in size
#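 Compounds, titrated to a top concentration of 110 uM, were incubated 30 min at room temperature with preformed BAZ2B/acetyl-K14 H3 peptide complex (50 nM each). Proximity signal was measured by AlphaScreen after 20 min with beads.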
# HP1b binding inh: HTS for Inhibitors of HP1-beta Chromodomain Interactions with Methylated Histone Tails; Chromobox protein homolog 1 (Homo sapiens), P83916; AlphaScreen HP1-beta / biotin-H3K9me3 peptide binding; Potency, µM (highest dose often 114 µM), hits mostly inhibitors; actives 0.56% (n = 390,000); AID 540317, 2011; note: nearly all actives have a fitted effect of over 70% in size
#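 AlphaScreen: HP1-beta (50 nM) preformed 30 min with biotin-H3(1-18)K9me3 peptide (50 nM) in PBS pH 7.4, 0.01% Tween-20. Compound added for 30 min at RT, then streptavidin donor/nickel chelate acceptor beads (10 ug/mL) for 30 min.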
# JMJD2A Tudor inh: qHTS Assay for Inhibitors of JMJD2A-Tudor Domain | Lysine-specific demethylase 4A (Homo sapiens), O75164 | AlphaScreen JMJD2A-Tudor / H3K4me3 peptide binding | Potency, µM (top dose mostly 114 µM), usual class: inhibitors | actives 4.4% (n = 390,000) | AID 504339, 2011; note: nearly all actives have a fitted effect of over 50% in size
# TDP1 inh: qHTS Assay for Inhibitors of Tyrosyl-DNA Phosphodiesterase (TDP1). actives 0.28% (n = 350,000). Tyrosyl-DNA phosphodiesterase 1 (Homo sapiens), Q9NUW8. recombinant TDP1, AlphaScreen DNA substrate cleavage. Potency, µM (series often up to 130 µM), usual class: inhibitors; note: nearly all actives have a fitted effect of over 40% in size
# Target sequence (Q9NUW8 whole entry, looked up): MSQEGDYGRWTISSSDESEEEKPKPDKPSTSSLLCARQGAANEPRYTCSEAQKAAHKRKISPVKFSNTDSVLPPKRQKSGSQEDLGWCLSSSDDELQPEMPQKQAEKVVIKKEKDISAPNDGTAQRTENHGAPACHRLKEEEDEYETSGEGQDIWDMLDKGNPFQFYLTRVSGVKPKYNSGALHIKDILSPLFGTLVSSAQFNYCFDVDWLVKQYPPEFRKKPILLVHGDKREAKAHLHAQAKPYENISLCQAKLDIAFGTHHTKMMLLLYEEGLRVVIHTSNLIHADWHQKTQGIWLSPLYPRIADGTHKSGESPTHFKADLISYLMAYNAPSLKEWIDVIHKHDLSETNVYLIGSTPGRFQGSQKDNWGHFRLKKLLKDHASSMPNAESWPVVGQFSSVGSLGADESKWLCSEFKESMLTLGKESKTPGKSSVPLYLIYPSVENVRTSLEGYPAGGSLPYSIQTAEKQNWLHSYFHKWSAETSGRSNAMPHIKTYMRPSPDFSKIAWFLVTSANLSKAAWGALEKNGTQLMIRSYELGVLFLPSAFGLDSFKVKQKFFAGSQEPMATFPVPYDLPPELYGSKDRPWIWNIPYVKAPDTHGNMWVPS
#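 Enzyme-compound mixtures sat 15 min at room temperature, followed by a 5 min reaction with 15 nM final substrate and 10 min with AlphaScreen beads. Recombinant human Tdp1 was used at 1 nM final.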
# Six1-Eya2 blk: qHTS Assay for Inhibitors of the Six1/Eya2 Interaction; AlphaScreen GST-Six1/His-Eya2 binding, biochemical; active compounds read low; activity change, % (no concentration beside the values); actives 0.56% (n = 360,000); in the data active = activity change below about -65%; inconclusive = mostly about -30% to -63%
#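 AlphaScreen luminescence read after one hour at 37 °C in darkness. Pin-transferred compounds met GST-Six1 and His-Eya2 protein (5X stock 250 nM/500 nM) plus glutathione donor and Ni-chelate acceptor beads (5X, 50 ug/mL).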
# Numbers stand for hits; n = inactive; u = inconclusive; x = no result shown; [ ] = another dose, or the depositor's remark. Only some compounds are listed: those with a hit (about 5.3% of all), similar ones and a draw of the others. Unless noted, calls come from the whole dose curve; as a rule, active = well fitted inhibition curve with a large enough effect; inconclusive = small, poorly fitted or top-dose-only effect; inactive = no such curve, though single readings can be large or run the other way.
SMILES,CtBP-E1A inh,BAZ2B inh,HP1b binding inh,JMJD2A Tudor inh,TDP1 inh,Six1-Eya2 blk
Cc1ccc(Nc2nc(-c3ccc(F)cc3)cs2)nc1,x,n,n,n,x,n
CCC(c1nnnn1Cc1ccc2c(c1)OCO2)N1CCN(c2ccc(OC)cc2)CC1 (stereo unspecified),u,32µM,n,u,n,n
Cc1ccc2c(c1)C1(C(=O)N2)N2CCCC2C(C(=O)c2ccc3ccccc3c2)C12C(=O)Nc1ccccc12 (stereo unspecified),n,u,u,50.1µM,n,n
O=C(NC1(C(F)(F)F)C(=O)Nc2c1c(=O)[nH]c(=O)n2-c1ccccc1)c1ccccc1 (stereo unspecified),x,n,n,n,n,x
O=C1C([N+](=O)[O-])=C(O)c2cccc3cccc1c23,x,44.7µM,x,x,x,x
COc1cccc(N=Nc2c(=O)[nH]n3c(=O)cc(C)[nH]c23)c1,n,50µM,n,u,n,n
CCCCN(Cc1ccccc1)C1CCN(Cc2ccccc2)CC1,n,n,n,n,x,n
C=C(C)c1cc2c(s1)c1cnn(Cc3ccccc3F)c(=O)c1n2C,x,x,x,n,x,x
CC(C)CC(=O)N1CCN(Cc2ccc3ccccc3c2)CC1,x,u,u,25.1µM,x,n
O=C(OCC#CCSc1nnc(-c2cc3ccccc3cc2O)o1)c1ccc(F)cc1,x,x,x,n,n,x
CC12C(=O)N(c3cccc4cccnc34)C(=O)C1C1C=CC2C1 (stereo unspecified),n,n,n,n,n,n
NC(c1csc(Nc2ccc(C(F)(F)F)cn2)n1)C1CCCCC1 (stereo unspecified),n,x,x,x,x,n
CC1=C(C#N)C(=O)N(C2CCS(=O)(=O)C2)C(=O)/C1=C\c1ccco1 (stereo unspecified),x,7.1µM,x,x,x,x
O=C(O)Cn1nnc(-c2ccc(OCc3cccc(C(F)(F)F)c3)cc2)n1,x,n,n,n,n,x
c1ccc(N=c2nc(-c3ccccc3)n(-c3ccccc3)s2)cc1,x,x,n,n,x,x
O=C1CSC(=S)N1/N=C/c1cc(Br)ccc1O,x,5µM,x,x,n,x
Nc1nc(CN2CCN(c3ccccn3)CC2)nc(Nc2ccc(F)cc2)n1,n,50µM,n,50µM,n,n
CN(C)CCCNc1cc(N2CCN(C3CCCCC3)CC2)c2noc3c2c1C(=O)c1ccccc1-3,x,20µM,u,35.5µM,n,x
COc1ccccc1NC(=O)c1ccc2ccccc2c1,x,x,x,n,n,x
CC1(C)CC(=O)C(/C=N/n2cnc3ccccc3c2=O)=C(O)C1,n,50µM,n,40µM,n,n
CN1C(=O)/C(=C/c2ccc(O)c([N+](=O)[O-])c2)N(C)C1=S,x,n,n,u,n,n
COc1ccc(S(=O)(=O)N2CCN(Cc3cc(OC)c(O)c(OC)c3)CC2)cc1,n,50µM,u,22µM,n,n
COc1cc(NC(=O)Nc2ccccc2)c(OC)cc1NC(=O)CN1CCCCC1,u,50µM,u,40µM,n,u
CC(C)CNCC(=O)N1c2ccccc2Sc2ccccc21,n,u,u,11µM,n,n
COc1ccc(-c2noc(-c3cccnc3NCc3ccco3)n2)cc1,x,n,n,n,n,x
SMILES,CtBP-E1A inh,BAZ2B inh,HP1b binding inh,JMJD2A Tudor inh,TDP1 inh,Six1-Eya2 blk
O=C(CSc1nnc(-c2ccccc2)n1-c1ccc(Cl)cc1)NC1CCS(=O)(=O)C1 (stereo unspecified),n,n,n,n,n,n
Cc1cc(=O)oc(C)c1C(=O)Nc1c(C)n(C)n(-c2ccccc2)c1=O,n,n,n,n,n,n
CCC(Sc1nnc(-c2ccc(C)c(Cl)c2)n1CC)C(=O)Nc1nccs1 (stereo unspecified),n,n,n,89µM,n,n
CC1=C(C(=O)OCc2ccccc2)C(c2ccc(C(C)(C)C)cc2)NC(=O)N1CCCCCC(=O)O (stereo unspecified),n,50µM,n,n,n,n
CC1CN(CCOc2ccc(F)cc2)CC(C)O1 (stereo unspecified),n,50µM,u,20µM,x,n
CCOC(=O)/C(N=Nc1ccc2c(c1)OCO2)=C(\C)O,n,u,n,50µM,n,n
Cc1ccc(C(=O)N/C(=C/c2ccco2)C(=O)Nc2cccc(C)c2)cc1,n,n,u,u,n,n
COc1ccc(C(=O)Nc2nc3ccccc3s2)c(OC)c1,n,n,n,20µM,n,n
Cc1cc(C)cc(NC(=O)N2CCC(CN3CCCCCC3)CC2)c1,x,n,n,n,n,x
O=C(NCCO)c1cc2cc(Cl)cc(Cl)c2oc1=O,n,n,u,n,n,n
COc1ccc(/C=C2\SC(=O)N(CCCC(=O)Nc3ccc(C(=O)O)cc3)C2=O)cc1OC,n,n,n,n,n,n
COc1ccc(N=Nc2ccc(CO)cc2)cc1,n,x,n,u,x,u
CC1=C(C(=O)Nc2ccccc2C)C(c2ccc[nH]2)n2ncnc2N1 (stereo unspecified),x,50µM,n,56µM,x,x
CC(=O)Nc1ccc(S(=O)(=O)Nc2cc([N+](=O)[O-])ccc2C)cc1,n,n,u,10µM,n,n
COc1cc2[nH]c(=S)nc(NCC3CCCO3)c2cc1OC (stereo unspecified),-86.9,n,n,n,n,-90.0
COc1ccc(S(=O)(=O)N2CCN(CC(=O)NC(C)c3cccs3)CC2)cc1 (stereo unspecified),n,x,x,x,x,n
O=C1NC(=S)N/C1=C\c1ccc(N2CCOCC2)cc1,x,n,n,20µM,n,n
O=C(N/N=C/c1ccc2c(c1)OCO2)c1cccnc1,n,n,n,n,n,n
Cc1ccc(Cn2c(CCNC(=O)C(C)C)nc3ccccc32)cc1,x,n,n,n,n,x
Cc1ccc(NC(=O)c2cc(-c3cccs3)nc3ccccc23)c(C)c1,x,n,n,n,x,x
CCCc1nnc(SCc2ccc(OC)cc2)n1N,n,n,u,14.1µM,n,n
C#CCn1c(COc2ccccc2C)nc2ccccc21,x,n,n,n,n,x
Oc1ccc2ccccc2c1CNc1ccc(Br)cn1,n,n,n,n,n,n
Cc1ccc(Nc2c(-c3ccco3)nc3ccccn23)cc1,n,u,n,u,n,n
CCn1c(=NC(=O)c2ccc3c(c2)OCCO3)sc2c(C)ccc(OC)c21,x,n,n,n,n,x
C=Cc1nc(Nc2cc(F)cc(F)c2)nc(NC2CCCC2)n1,x,x,x,n,n,x
COc1ccc2nc(C)cc(N/N=C/c3cccc(OC)c3O)c2c1,u,45µM,u,50µM,x,u
CCN(CCCNC(=O)CN1N=C(c2ccc(C)cc2)CCC1=O)c1ccccc1,x,14µM,u,56µM,n,x
COc1ccc(NC(=O)NC2COc3ccccc3C2)c(OC)c1 (stereo unspecified),x,n,n,n,n,x

# Screening data as filed in PubChem.
